About 79,000 compounds went through this panel and 15% of them were active in at least one assay; those are over-represented in the sample as a whole. A number with no mark means an inactive call. Active and inactive are the calls of the source. Cut-off read from the data, not from the text of the source: active = growth inhibition above about 70%; inactive = the rest.
Legend:
[1] = NCI Yeast Anticancer Drug Screen. Data for the rad50 strain (AID 155);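 note: 0% = growth of vehicle-only cultures of the same strain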; conditions: S. cerevisiae rad50 strain growth inhibition, hits give high values
In short: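 Readout: growth inhibition relative to vehicle-treated cultures. Compound exposure was carried out in a genetically defined yeast strain deficient in DNA damage repair.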

[2] = NCI Yeast Anticancer Drug Screen. Data for the mec2-1 strain (AID 157); conditions: S. cerevisiae mec2-1 strain, hits give high values
In short: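 Test agents were screened against the mec2-1 yeast strain, with defined DNA repair or cell cycle alteration. Growth was scored as inhibition against vehicle-only controls.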

[3] = NCI Yeast Anticancer Drug Screen. Data for the sgs1 mgt1 strain (AID 161);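 note: 0% = growth of cultures given vehicle only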; conditions: S. cerevisiae sgs1 mgt1 strain, hits give high values
In short: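 Mutant yeast exposed to compound; growth scored against vehicle-only wells.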

[4] = NCI Yeast Anticancer Drug Screen. Data for the cln2 rad14 strain (AID 165);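 note: 0% = growth equal to vehicle treated cultures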; conditions: S. cerevisiae cln2 rad14 strain, hits give high values
In short: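 Growth of compound-exposed yeast (cln2 rad14 genotype) measured and expressed as inhibition relative to vehicle.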

[5] = NCI Yeast Anticancer Drug Screen. Data for the bub3 strain (AID 167); conditions: S. cerevisiae bub3 mutant strain, hits give high values
In short: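 Readout: yeast growth inhibition, expressed relative to vehicle-only wells. The test organism is a mutant strain from a panel with lesions in DNA repair or checkpoint genes.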

[6] = NCI Yeast Anticancer Drug Screen. Data for the mlh1 rad18 strain (AID 175); conditions: S. cerevisiae mlh1 rad18 strain growth inhibition, hits give high values
In short: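 In this whole-cell yeast screen, a strain with altered DNA damage repair is challenged with compound, and its growth is measured against matched vehicle-treated controls.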

[7] = at 5.0 µM (retest, dose inferred, filed as 0.5)
[8] = at 50.0 µM (retest, dose inferred, filed as 5.0)

SMILES | growth inhibition [1, 7] | growth inhibition [1, 8] | growth inhibition ([1]; at 50.0 µM) | growth inhibition [2, 7] | growth inhibition [2, 8] | growth inhibition ([2]; at 50.0 µM) | growth inhibition [3, 7] | growth inhibition [3, 8] | growth inhibition ([3]; at 50.0 µM) | growth inhibition [4, 7] | growth inhibition [4, 8] | growth inhibition ([4]; at 50.0 µM) | growth inhibition [5, 7] | growth inhibition [5, 8] | growth inhibition ([5]; at 50.0 µM) | growth inhibition [6, 7] | growth inhibition [6, 8] | growth inhibition ([6]; at 50.0 µM)
CN1C(OCc2ccccc2)c2c(ccc3c2OCO3)C2C=Cc3cc4c(cc3C21)OCO4 (configuration not stated) | 47% | 99% (active) | 92.8% (active) | 39% | 99% (active) | 93.2% (active) | 96% (active) | 100% (active) | 93% (active) | 89% (active) | 98% (active) | 92.7% (active) | 93% (active) | 99% (active) | 91.8% (active) | 96% (active) | 99% (active) | 91.1% (active)
Cc1c(C(C)(C)C)cc(C(C)(C)C)c(O)c1CN(C)Cc1c(C)c(C(C)(C)C)cc(C(C)(C)C)c1O | -3% | 8% | 99.5% (active) | -8% | 3% | 99.3% (active) | 3% | 33% | 99.6% (active) | -6% | -3% | 99.5% (active) | -3% | 13% | 99.4% (active) | 4% | 17% | 99.5% (active)
Nc1nnc2nc(CC(=O)c3ccccc3)/c(=C/C(=O)c3ccccc3)n12 | -21% | -10% | -14.1% | -11% | -20% | 9.4% | -23% | -6% | 1.05% | -17% | -16% | 28.6% | 5% | -5% | -4.95% | -21% | -9% | -0.3%
CC(C)(C)C(=O)OC12/C(=N/O)CCCCCC1c1ccccc12 (configuration not stated) | -17% | 88% (active) | 81.8% (active) | 6% | 92% (active) | 86% (active) | -12% | 89% (active) | 81.2% (active) | 31% | 96% (active) | 85.3% (active) | -9% | 93% (active) | 84.2% (active) | 14% | 92% (active) | 80.5% (active)
CC(C)=C1C=C2CCC3C(C)(C(=O)O)CCCC3(C)C2CC1 (configuration not stated) (tested in a mixture with another compound) | -4% | 90% (active) | 72.5% (active) | -5% | 61% | 40.1% | -5% | 48% | 59.4% | -5% | 47% | 20.3% | -7% | 98% (active) | 38.8% | -1% | 76% (active) | 60.8%
S=C(NC(=S)Nc1ccccc1)Nc1ccccc1 | 0% | 29% | 93.8% (active) | -5% | 37% | 82.9% (active) | 7% | 69% | 96.3% (active) | -8% | 8% | 91.7% (active) | -1% | 21% | 96.3% (active) | 8% | 55% | 95.3% (active)
Oc1ccc(N=Nc2cc(Cl)ccc2Cl)cc1 | 92% (active) | 95% (active) | 98.5% (active) | 94% (active) | 96% (active) | 98.2% (active) | 95% (active) | 95% (active) | 98.5% (active) | 94% (active) | 94% (active) | 82.5% (active) | 93% (active) | 95% (active) | 98% (active) | 94% (active) | 96% (active) | 97.7% (active)
O=C1c2ccccc2CN1Cc1ccc(Cl)c(Cl)c1 | -1% | 93% (active) | 84.4% (active) | -3% | 95% (active) | 42.2% | -1% | 96% (active) | 93.1% (active) | -1% | 81% (active) | 45.5% | 3% | 92% (active) | 79.4% (active) | -2% | 91% (active) | 65%
C/C(=N/NC(=S)Nc1ccccc1Cl)c1ccccn1 | -1% | 19% | 70.4% (active) | -30% | 11% | 50.1% | -51% | 22% | 81.3% (active) | 3% | 5% | 78.3% (active) | -37% | 17% | 56.2% | -21% | 20% | 77.2% (active)
